Test results published in PubChem BioAssay AID624330 (Southern Research Specialized Biocontainment Screening …, 2012).
Values joined by “and” are separate entries in the source; they are usually repeats but may differ in a detail not shown here. Equal entries are not always repeated. About 2,100 (0.62%) of roughly 340,000 compounds were called active.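 How the source made its calls: active means first-screen hits whose inhibition reached a set limit at any dose in the follow-up dose series; inconclusive means inhibition above the set first-screen limit but never retested; inactive means the rest.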 The list is a sample of the results. Results with a measured potency or affinity are listed apart.

These compounds were tested against Rac GTPase-activating protein 1 (Homo sapiens) (UniProt Q9H0H5) (assay: blockers of MgcRacGAP-driven Rac1 GTP hydrolysis – biochemical, ADP Hunter fluorescence, primary and confirmatory, confirmation (AID 624330;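 further: fluorescence reports GDP produced by GAP-driven GTP hydrolysis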)). Conditions: MgcRacGAP-stimulated Rac1 GTP hydrolysis, at 30 µM, hits give high values, GST-tagged Rac1 F28L mutant substrate.
Rac GTPase-activating protein 1 (Homo sapiens), sequence (Q9H0H5 whole entry, looked up): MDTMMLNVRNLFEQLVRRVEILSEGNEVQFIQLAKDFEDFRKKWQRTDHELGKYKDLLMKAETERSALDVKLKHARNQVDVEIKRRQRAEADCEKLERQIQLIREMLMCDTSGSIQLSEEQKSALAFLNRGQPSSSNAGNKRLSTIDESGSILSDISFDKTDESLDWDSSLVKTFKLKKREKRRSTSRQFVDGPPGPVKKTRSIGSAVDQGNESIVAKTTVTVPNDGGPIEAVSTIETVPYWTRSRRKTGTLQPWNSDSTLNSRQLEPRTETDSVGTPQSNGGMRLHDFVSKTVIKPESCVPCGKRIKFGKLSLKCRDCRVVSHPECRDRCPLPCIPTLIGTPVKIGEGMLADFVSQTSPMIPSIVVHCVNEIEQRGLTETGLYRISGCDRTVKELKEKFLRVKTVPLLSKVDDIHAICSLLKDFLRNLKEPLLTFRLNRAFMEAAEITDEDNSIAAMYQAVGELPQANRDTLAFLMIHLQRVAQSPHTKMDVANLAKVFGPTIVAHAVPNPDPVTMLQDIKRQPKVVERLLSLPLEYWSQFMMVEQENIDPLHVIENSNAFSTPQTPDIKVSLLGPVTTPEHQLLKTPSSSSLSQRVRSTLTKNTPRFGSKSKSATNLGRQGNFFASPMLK

inhibition, inactive:
Cc1cc(C)nc(SCC(=O)c2ccc(C)c(C)c2)n1 -8.22%
Cc1cc(SCC(=O)O)nc2ccccc12 5.6% and 2.66%
COc1ccc(-n2nnnc2SCC(=O)c2ccc(O)c(O)c2)cc1 9.34%
Cc1cc(SCC(=O)c2ccc3c(c2)OCO3)nc2ccccc12 6.55%
Cc1cc(C)nc(SCC(=O)c2ccc(F)cc2)n1 3.61%
O=C(O)c1ccc(CSc2nnnn2-c2ccc(F)cc2)cc1 2.94%
COCCN(CC(=O)NCc1ccc(OC)cc1)C(=O)CCC(=O)Nc1nccs1 9.76%
COc1ccc(/C=C/C(=O)Oc2cc(C)[nH]c(=O)c2[N+](=O)[O-])cc1OC -3.35%
O=C(/C=C/c1ccc2c(c1)OCO2)NCCS(=O)(=O)N1CCN(c2ccccc2)CC1 -2.85%
Cc1cc(C)n(-c2cc(C)c(C)cc2Br)n1 4.26%
COc1ccc(-c2csc(Nc3cc(C)ccn3)n2)cc1OC 13.4%
Cc1ccnc(Nc2nc(-c3ccc(Cl)cc3)cs2)c1 4.43%
Cc1ccnc(Nc2nc(-c3ccccc3)cs2)c1 12.8%
Cc1ccnc(Nc2nc(-c3ccc(F)cc3)cs2)c1 7.49%
C[C@]12c3[nH]c4cc(-c5ccco5)ccc4c3CCN1C(=O)[C@@H](CC(=O)NCc1cccc(C(F)(F)F)c1)C[C@@H]2C(=O)N1CCCCC1 10.5%
CC(C)NC(=O)c1ccc(N(Cc2ccccc2)S(C)(=O)=O)cc1 4.09%
O=S(=O)(NCC1(N2CCOCC2)CCCCC1)c1ccccc1Cl -7.11%
CN1CCN(CCCC(=O)c2ccc(C3CCCC3)cc2)CC1 6.04%
O=C(O)c1cc([N+](=O)[O-])c(N2CCCC2)c([N+](=O)[O-])c1 9.56%
CCc1ccc(N(CC(=O)NC(C)(C)C)C(=O)CNC(=O)c2cccs2)cc1 11.2%
CCOC(=O)c1c(NC(=O)CCl)sc(CN(C)C)c1-c1ccccc1 -14%
Cn1c(=O)c2c(ncn2Cc2cccc(Cl)c2)n(C)c1=O 9.29%
O=C(c1ccccc1F)N1CCN(CC2CC3C=CC2C3)CC1 (centres undefined) 27.7%
O=C(CCC1CCCC1)N1CCN(C(=O)C2CC2)CC1 -4.27%
C1=CC2CC1CC2CN1CCN(c2ccccc2)CC1 (centres undefined) 14.6%
CCN1CCN(CC2CC3C=CC2C3)CC1 (centres undefined) 24.6%
Cc1ccc(OCC(=O)N2CCCCCCC2)cc1 9.5%
Cc1ccc(S(=O)(=O)N2CCN(CC3CC4C=CC3C4)CC2)cc1 (centres undefined) 23.4%
O=C(CCC1CCCC1)N1CCC(N2CCCCCC2)CC1 21.7%
Cc1ccc(OCC(=O)N2CCN(S(C)(=O)=O)CC2)cc1 11.9%
COc1ccccc1CN1CC(C(=O)NCC2(O)CCCCC2)CCC1=O (centres undefined) -29.3%
ONC=Nc1cccc2nonc12 4.4%
Cc1ccccc1NC(=O)COC(=O)c1cccc(S(=O)(=O)N2CCCCC2)c1 0.63%
COc1ccc(CCN(C(=O)C(F)(F)F)C(C(=O)NC2CCCCC2)c2ccc(C)s2)cc1OC (centres undefined) 4.06%
Cc1ccc(S(=O)(=O)N2CCN(C(=O)N(C)C)CC2)cc1 2.84%
O=C(Nn1cnc2ccccc2c1=O)c1ccc(Cl)c([N+](=O)[O-])c1 9.36%
COn1c(-n2nc(C)cc2C)nc2ccccc2c1=O 3.26%
CS(=O)(=O)N1CCN(CC2CC3C=CC2C3)CC1 (centres undefined) 26.4%
O=C(COc1ccccc1)N1CCN(C(=O)COc2ccccc2)CC1 2.47%
CCS(=O)(=O)N1CCN(CC2CC3C=CC2C3)CC1 (centres undefined) 3.64%
O=C(COc1ccccc1)N1CCCC1 2.28%
S=C(Cc1ccccc1)NCCc1ccccc1 9.14%
Cc1noc(C)c1N=Nc1ccc(Br)cc1C(=O)O 4.04%
O=C(NCc1ccc(Cl)cc1)c1ccncc1 6.54%
O=C(COn1nnc2ccc(S(=O)(=O)N3CCOCC3)cc21)NCc1cccc(Cl)c1 13.7%
COc1cc(Cc2cc(OC)c(O)c(OC)c2)cc(OC)c1O 6.74%
COc1cc(C(=O)C(=O)c2cc(OC)c(O)c(OC)c2)cc(OC)c1O 7.13%
Cc1ccc(S(=O)(=O)N2CCOCC2)cc1C(=O)Nc1nc(-c2ccccn2)cs1 13.7%
CCOc1ccc(S(=O)(=O)N2CCN(CC)CC2)cc1NC(=O)c1ccccc1F 0.51%
CCOc1cc(NC(=O)c2ccccc2OC)c(OCC)cc1NC(=O)c1ccccc1 -3.11%
CCn1c(C)cc(/C=C2/SC(=O)N(CC(=O)N3CCCC3)C2=O)c1C 8.19%
Cn1cnc2c1c(=O)n(Cc1cccc(Br)c1)c(=O)n2C 0.32%
O=c1cc(-c2ccccc2)oc2cc(O)c(O)c(O)c12 -59.8%
COc1c2ccoc2cc2oc(C)cc(=O)c12 6.29%
COc1cc2c(cc1OC)CN(CC(=O)Nc1ccccc1C(=O)NC1CC1)CC2 -6.05%
CCOC(=O)c1sc(N2C(=O)C(O)=C(C(=O)c3ccco3)C2c2ccc(C)o2)nc1C (centres undefined) 12.2%
CN=C1S/C(=C\c2ccc(Cl)cc2)C(=O)N1C 3.04%
CN=C1S/C(=C\c2ccc(SC)cc2)C(=O)N1C 7.27%
O=C1COc2ccc(C(=O)COC(=O)Cc3ccc(Cl)cc3)cc2N1 9.6%
COc1ccccc1C1NC(c2ccccc2OC)C(C)C(=O)C1C (centres undefined) -2.35%
COc1ccc(C2NC(c3ccc(OC)c(OC)c3OC)C(C)C(=O)C2C)c(OC)c1OC (centres undefined) 1.64%
O=C(N/N=C/c1ccc(N2CCOCC2)c([N+](=O)[O-])c1)c1ccc(F)cc1 7.08%
CC(=O)Nc1ccc(C=NNc2ccc(S(=O)(=O)Nc3ccccc3C(=O)O)cc2[N+](=O)[O-])cc1 15.7%
CCOc1ccc(C=NNc2ccc(S(=O)(=O)Nc3ccccc3C(=O)O)cc2[N+](=O)[O-])cc1OC 10%
O=C(O)c1ccccc1NS(=O)(=O)c1ccc(NN=Cc2ccc(F)cc2)c([N+](=O)[O-])c1 6.4%
CCOc1ccc(C=NNc2ccc(S(=O)(=O)Nc3ccccc3C(=O)O)cc2[N+](=O)[O-])cc1 15.4%
CCOCCCNC(=O)c1cc2cc3cc(OC)ccc3nc2o1 11.9%
CCc1nc(SCC(=O)NNC(=O)c2ccc(OC)cc2)c2ccccc2n1 -0.86%
CN(Cc1ccccc1)C(=O)CCC1CCN(C(=O)c2ccccc2C(F)(F)F)CC1 -5.88%
COc1ccc(NC(=O)CS(=O)CC(=O)Nc2ccc(OC)c(OC)c2)cc1 (centres undefined) -4.61%
O=C(COC(=O)CC1CC2CCC1C2)Nc1ccc(Cl)c(S(=O)(=O)N2CCOCC2)c1 (centres undefined) 6.02%
CCN1CCN(C(=O)c2ccc(C)c(S(=O)(=O)Nc3cccc(C)c3)c2)CC1 3.11%
O=C(c1ccc(Cn2cc(Br)cn2)cc1)N1N=C(C(F)F)CC1(O)C(F)F (centres undefined) 0.1%
CCCc1nc(NCc2ccncc2)c2nnn(Cc3ccccc3F)c2n1 10.9%
COc1cc2c(cc1NC(=O)Nc1ccc(C)cc1)oc1ccccc12 2.58%
COc1cc2c(cc1NC(=O)Nc1cccc(C)c1)oc1ccccc12 9.41%
COc1ccc(CNC(=O)Nc2cccc(C(F)(F)F)c2)cc1OC 6.37%
COc1cc2c(cc1NC(=O)Nc1ccccc1)oc1ccccc12 -0.72%
COc1cccc(NC(=O)CN2C(=O)NC(C)(c3ccc(C)cc3)C2=O)c1 (centres undefined) 6.36%
COc1ccccc1Nc1nc(N)nc(CSc2nncn2C)n1 5.08%
CC(=O)c1ccc(NC(=O)CSc2nc(Nc3ccccc3)nc(N3CCOCC3)n2)cc1 8.08%
CCN(CC)c1ccc(CN2CCC(C(=O)NCc3ccc(C)cc3)CC2)cc1 36.2%
Cc1ccc(CNC(=O)C2CCCC2)cc1 6.2%
COc1ccc(CCNc2ccc(S(=O)(=O)N3CCN(C)CC3)cc2[N+](=O)[O-])cc1 1.77%
CC(/C=C1\N=C(SCc2ccccc2)SC1=O)=C\c1ccccc1 3%
COc1ccc(/C(C)=N/NC(=O)CNC(=O)/C=C\c2ccco2)cc1 1.11%
C/C(=N/NC(=O)CNC(=O)/C=C/c1ccco1)c1ccc(Cl)cc1 18.5%
COCCCN(CC(=O)Nc1ccc(N2CCOCC2)cc1)S(=O)(=O)c1ccccc1 5.72%
CC(C)Sc1nc2sc(-c3ccccc3)cc2c(=O)n1N 11.4%
CCn1c(SC(C)C)nnc1-c1c[nH]c2ccccc12 7.88%
C=CCn1c(SCC(N)=O)nnc1-c1ccccc1O 4.07%
C=CCn1c(SCC(=O)O)nnc1-c1ccccc1 -4.43%
CN(C)C(CNC(=O)C1CC(=O)N(Cc2ccccc2)C1)c1ccccc1 (centres undefined) 5.5%
CC(C)C[C@@]12C(=O)N(c3cccc(Cl)c3)C(=O)N1[C@H](c1ccc(Br)cc1)[C@@H]1C(=O)N(C(C)(C)C)C(=O)[C@@H]12 -10.5%
